27 compounds from PubChem BioAssay (EPA / NIEHS) can be followed below.

Molecules are shown by their SMILES. Records with an inconclusive call do not appear. Activity calls are given as the source filed them. How the source made its calls, unless noted: active means hit-call score of the fitted dose curve at least 0.9, where 1 is the maximum; inconclusive means response in the unintended direction; inactive means score below 0.9.

A short description of experiment [1]: Tanguay_ZF_120hpf_TR_legacy: (Legacy) Oregon State University Tanguay Lab 120 Hour Post-fertilization zebrafish Assay for Touch Response (AID 2283667). The essentials:
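5D WT embryos; static exposure to 120 hpf, 28C, sealed/dark; DMSO 0.64% v/v final. TR scored present/absent; dead embryos excluded. Pos ctrl 5uM trimethyltin chloride.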

Read-out in experiment [2]: alkyl and aryl transferase (GSTA2), GSTA2 (gene 2939)
As to the kind of experiment: CLD_GSTA2_6hr: CellzDirect (CLD) Gene Expression Assay for alkyl and aryl transferase (GSTA2) at 6 hours (AID 2283666). The essentials: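 Primary human hepatocytes from two donor preparations were dosed daily with fresh compound at multiple concentrations, 0.2% DMSO vehicle. GSTA2 mRNA was measured at 6 hours by qNPA chemiluminescence; induction fitted relative to DMSO, with cytotoxicity flagged morphologically.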

Read-out in experiment [3]: sulfotransferase (SULT2A), SULT2A1 (gene 6822)
As to the kind of experiment: CLD_SULT2A_6hr: CellzDirect (CLD) Gene Expression Assay for sulfotransferase (SULT2A) at 6 hours (AID 2283669).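 Further: hits raise transcript level above the DMSO vehicle baseline.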 The gist of the method:
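Primary human hepatocytes from two donor preparations were dosed daily with chemicals or 0.2% DMSO and harvested at 6 h. Transcript induction read by qNPA chemiluminescence, fitted for gain of signal relative to DMSO; morphology-based cytotoxicity annotated.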

Read-out in experiment [4]: glucuronosyltransferase (UGT1A1), UGT1A1 (gene 54658)
Nature of the experiment: CLD_UGT1A1_6hr: CellzDirect (CLD) Gene Expression Assay for glucuronosyltransferase (UGT1A1) at 6 hours (AID 2283672). The gist of the method: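 Primary human hepatocytes from two donor preparations, dosed with fresh solutions in 0.2% DMSO, harvested at 6 h. UGT1A1 mRNA measured by qNPA chemiluminescence; induction fitted upward versus DMSO.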

Read-out in experiment [5]: xenobiotic metabolism (CYP1A1), CYP1A1 (gene 1543)
As to the kind of experiment: CLD_CYP1A1_24hr: CellzDirect (CLD) Gene Expression Assay for xenobiotic metabolism (CYP1A1) at 24 hours (AID 2283673). The essentials: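 Primary human hepatocytes dosed daily with fresh solutions in 0.2% DMSO vehicle. mRNA measured at 24 h by quantitative nuclease protection assay with chemiluminescence; gain-of-signal fit versus DMSO, with morphology-based cytotoxicity flags.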

The nature of experiment [6]: CLD_ACTIN_6hr: CellzDirect (CLD) Gene Expression Assay for Baseline Control (Actin) at 6 hours (AID 2283676).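 Further: active means increased actin mRNA relative to DMSO vehicle.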 The gist of the method: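 Primary human hepatocytes dosed with fresh chemical solutions (vehicle 0.2% DMSO), harvested at 6 h. Actin mRNA quantified by quantitative nuclease protection assay with chemiluminescent read-out, as background control relative to DMSO.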

Read-out in experiment [7]: Cytochrome P450 2B6 (Homo sapiens) (UniProt P20813)
Nature of the experiment: CLD_CYP2B6_6hr: CellzDirect (CLD) Gene Expression Assay for xenobiotic metabolism (CYP2B6) at 6 hours (AID 2283677).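 Further: actives raise CYP2B6 transcript above DMSO baseline so AC50 marks an inducer.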 The essentials: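 Primary human hepatocytes dosed with chemicals at multiple concentrations, vehicle 0.2% DMSO; CYP2B6 mRNA induction measured 6 h after dosing by quantitative nuclease protection assay with chemiluminescence, gain of signal fitted relative to DMSO.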

Read-out in experiment [8]: Cytochrome P450 2C19 (Homo sapiens) (UniProt P33261)
As to the kind of experiment: CLD_CYP2C19_6hr: CellzDirect (CLD) Gene Expression Assay for xenobiotic metabolism (CYP2C19) at 6 hours (AID 2283678). The gist of the method: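 Primary human hepatocytes from two donor preparations were dosed daily, with 0.2% DMSO as vehicle, and harvested 6 h after dosing. CYP2C19 mRNA induction was measured by qNPA chemiluminescence and fitted as gain of signal against DMSO.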

Experiment [9] in a line: CCTE_Padilla_ZF_144hpf_TERATOSCORE: (Legacy) CCTE's 144 Hour Post-fertilization zebrafish Assay Teratoscore, Padilla Lab (AID 2283679; active means hit-call score of the fitted dose curve at least 0.9, where 1 is the maximum; inactive means score below 0.9;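 on AC50: zebrafish embryos with chorions exposed by immersion from 6-8 hpf to 5 dpf with daily renewal; teratogenicity score from eye scoring of death hatching and malformations at 144 hpf; higher score means more developmental defects relative to DMSO baseline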). The gist of the method:
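Larvae scored by eye at 144 hpf for death, hatching and malformations after a day in clean Hanks'. Before that, daily-renewed exposure at 80 uM (0.4% DMSO, 26C) from roughly 6-8 hpf through 5 dpf, 4 embryos per chemical.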

Read-out in experiment [10]: Cytochrome P450 3A4 (Homo sapiens) (UniProt P08684)
As to the kind of experiment: CLD_CYP3A4_6hr: CellzDirect (CLD) Gene Expression Assay for xenobiotic metabolism (CYP3A4) at 6 hours (AID 2283680). The essentials: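 Primary human hepatocytes (two donor preparations) dosed; CYP3A4 mRNA harvested at 6 h and quantified by qNPA chemiluminescence. Gain of signal fitted against 0.2% DMSO vehicle; cytotoxicity flagged by phase-contrast morphology.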

Read-out in experiment [11]: Glyceraldehyde-3-phosphate dehydrogenase (Homo sapiens) (UniProt P04406)
As to the kind of experiment: CLD_GAPDH_6hr: CellzDirect (CLD) Gene Expression Assay for Baseline Control (Glyceraldehyde 3-phosphate dehydrogenase) at 6 hours (AID 2283681).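 Further: active means increased signal relative to DMSO vehicle.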 The gist of the method: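 Primary human hepatocytes from two donor preparations, dosed at multiple concentrations with 0.2% DMSO vehicle; GAPDH mRNA measured 6 h after dosing by chemiluminescent quantitative nuclease protection assay (qNPA) on denatured lysates. Serves as background control; cytotoxicity annotated by morphology.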

Read-out in experiment [12]: HMG-CoA synthase (HMGCS2), HMGCS2 (gene 3158)
Nature of the experiment: CLD_HMGCS2_6hr: CellzDirect (CLD) Gene Expression Assay for HMG-CoA synthase (HMGCS2) at 6 hours (AID 2283682).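 Further: actives raise HMGCS2 transcript above the 0.2% DMSO vehicle baseline.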 The gist of the method: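 Primary human hepatocytes dosed daily with fresh chemical, 0.2% DMSO vehicle; HMGCS2 mRNA measured at 6 h by qNPA chemiluminescence. Gain of signal fitted against DMSO; cytotoxicity flagged from phase-contrast morphology.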

Read-out in experiment [13]: xenobiotic metabolism (CYP1A2), CYP1A2 (gene 1544)
Nature of the experiment: CLD_CYP1A2_24hr: CellzDirect (CLD) Gene Expression Assay for xenobiotic metabolism (CYP1A2) at 24 hours (AID 2283683). The gist of the method:
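Primary human hepatocytes from two donor preparations dosed daily with multiple concentrations of chemical, 0.2% DMSO vehicle. CYP1A2 mRNA at 24 h quantified by qNPA chemiluminescence; gain of signal analyzed relative to DMSO. Cytotoxicity flagged by phase-contrast morphology.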

Read-out in experiment [14]: ABC Transporter (ABCB1), ABCB1 (gene 5243)
As to the kind of experiment: CLD_ABCB1_24hr: CellzDirect (CLD) Gene Expression Assay for ABC Transporter (ABCB1) at 24 hours (AID 2283684). The gist of the method:
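Primary human hepatocytes, two donor preparations, dosed daily with fresh solutions; vehicle 0.2% DMSO; harvested at 24 h. ABCB1 mRNA measured by quantitative nuclease protection assay (chemiluminescence); morphology-based cytotoxicity annotated.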

Read-out in experiment [15]: Cytochrome P450 (CYP24A1_1), CYP24A1 (gene 1591)
As to the kind of experiment: LTEA_HepaRG_CYP24A1_1: Life Technologies and Expression Analysis (LTEA) Assay for Cytochrome P450 (CYP24A1_1) using HepaRG (AID 2283671; active means hit-call score of the fitted dose curve at least 0.9, where 1 is the maximum; inactive means score below 0.9). Particulars: mRNA level, 48 h; actives raise or lower the signal. The gist of the method:
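In this test, gene induction or suppression of CYP24A1 in human HepaRG liver cells is measured by qRT-PCR after 48 h chemical treatment (eight concentrations, maximum 100 uM). Values are fitted bidirectionally relative to DMSO.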

Read-out in experiment [16]: organic anion transporter (SLCO1B1), SLCO1B1 (gene 10599)
As to the kind of experiment: CLD_SLCO1B1_6hr: CellzDirect (CLD) Gene Expression Assay for organic anion transporter (SLCO1B1) at 6 hours (AID 2283668).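 Further: active means mRNA induction above DMSO baseline.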 The gist of the method: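 Primary human hepatocytes dosed daily with test chemicals (multiple concentrations) in 0.2% DMSO vehicle; harvested at 6 h. SLCO1B1 mRNA quantified by qNPA chemiluminescence, fitted as gain-of-signal versus DMSO; cytotoxicity from phase-contrast morphology flagged alongside.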

Read-out in experiment [17]: ABC Transporter (ABCB11), ABCB11 (gene 8647)
Nature of the experiment: CLD_ABCB11_6hr: CellzDirect (CLD) Gene Expression Assay for ABC Transporter (ABCB11) at 6 hours (AID 2283675).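 Further: hits raise ABCB11 mRNA level so AC50 marks induction.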 The gist of the method: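 Human primary hepatocytes (two donor preparations) given fresh chemical daily at multiple concentrations, vehicle 0.2% DMSO. ABCB11 mRNA induction measured 6 h after dosing by qNPA chemiluminescence versus DMSO; cytotoxicity annotated from morphology.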

The AC50 is the concentration at which the activity in the assay is half-maximal.

Sequence of Glyceraldehyde-3-phosphate dehydrogenase (Homo sapiens) (P04406 whole entry, looked up): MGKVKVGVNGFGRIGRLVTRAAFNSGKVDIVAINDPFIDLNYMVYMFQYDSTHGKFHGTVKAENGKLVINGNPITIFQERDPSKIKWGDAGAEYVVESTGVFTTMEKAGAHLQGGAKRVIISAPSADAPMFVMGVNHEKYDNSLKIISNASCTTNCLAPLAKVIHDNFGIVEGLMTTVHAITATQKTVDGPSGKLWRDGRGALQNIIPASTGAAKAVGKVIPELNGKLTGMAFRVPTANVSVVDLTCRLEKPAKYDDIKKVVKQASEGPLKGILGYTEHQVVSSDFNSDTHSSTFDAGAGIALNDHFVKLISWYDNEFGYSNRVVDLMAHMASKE
Sequence of Cytochrome P450 3A4 (Homo sapiens) (P08684 whole entry, looked up): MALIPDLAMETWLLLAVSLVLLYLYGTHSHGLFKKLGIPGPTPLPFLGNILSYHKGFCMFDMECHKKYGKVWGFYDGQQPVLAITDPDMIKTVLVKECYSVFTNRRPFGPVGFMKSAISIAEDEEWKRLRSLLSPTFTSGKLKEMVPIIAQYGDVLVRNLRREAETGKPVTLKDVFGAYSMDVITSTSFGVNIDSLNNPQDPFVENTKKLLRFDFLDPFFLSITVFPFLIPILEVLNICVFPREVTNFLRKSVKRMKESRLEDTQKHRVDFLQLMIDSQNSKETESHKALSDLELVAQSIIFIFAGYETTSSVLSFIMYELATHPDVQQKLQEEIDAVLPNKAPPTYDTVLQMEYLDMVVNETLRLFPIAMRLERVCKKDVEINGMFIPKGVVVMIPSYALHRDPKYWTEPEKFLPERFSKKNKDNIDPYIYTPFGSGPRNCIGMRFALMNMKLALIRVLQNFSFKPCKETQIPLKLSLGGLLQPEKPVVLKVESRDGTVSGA
Sequence of Cytochrome P450 2C19 (Homo sapiens) (P33261 whole entry, looked up): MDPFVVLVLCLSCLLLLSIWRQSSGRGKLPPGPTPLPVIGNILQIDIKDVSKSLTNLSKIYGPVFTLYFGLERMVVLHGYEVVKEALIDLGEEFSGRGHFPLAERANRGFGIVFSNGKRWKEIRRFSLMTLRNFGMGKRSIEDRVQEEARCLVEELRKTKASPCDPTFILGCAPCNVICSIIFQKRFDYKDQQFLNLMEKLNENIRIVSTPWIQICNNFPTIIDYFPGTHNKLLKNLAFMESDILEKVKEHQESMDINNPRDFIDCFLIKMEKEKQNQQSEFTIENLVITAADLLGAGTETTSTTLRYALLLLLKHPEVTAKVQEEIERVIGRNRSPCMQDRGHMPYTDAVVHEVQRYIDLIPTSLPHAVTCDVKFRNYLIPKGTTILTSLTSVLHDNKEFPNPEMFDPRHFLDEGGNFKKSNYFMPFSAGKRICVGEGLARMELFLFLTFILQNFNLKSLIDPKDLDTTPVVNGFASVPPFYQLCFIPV

`Clc1ccc(C(Cl)(Cl)Cl)cc1`: the compound was classed as inactive in [1].

For `Cc1cccc(C)c1N`, in [1], the compound was called inactive.

On to `Cc1cc(-c2ccc(N)c(C)c2)ccc1N`, for which the result in experiment [1] was inactive.

With `CCOCCOC(C)=O`, the outcome in experiment [1] was inactive.

Turning to `CCNc1nc(NC(C)C)nc(SC)n1`, the compound was classed as inactive in experiment [2], in experiment [1], in experiment [3], in experiment [4], in experiment [6] and in [8]. Further, the outcome in experiment [11], in experiment [12] and in experiment [14] was inactive. In addition, the AC50 is 3.97 µM (active) in experiment [5]; 1 µM (active) in [7]; 149 µM (active) in experiment [9]; 1.79 µM (active) in experiment [10]; 1.29 µM (active) in experiment [13].

Regarding `O=C(NC(=O)c1c(F)cccc1F)Nc1cc(Cl)c(OC(F)(F)C(F)F)c(Cl)c1`, the result in [1] was inactive.

Take `CC(C)C(=O)OCC(C)(C)C(OC(=O)C(C)C)C(C)C` (stereo not drawn): in experiment [1], the compound was called inactive.

As for `ClC1=C(Cl)[C@]2(Cl)[C@@H]3[C@H]4C[C@H]([C@@H]5O[C@H]45)[C@@H]3[C@@]1(Cl)C2(Cl)Cl`, the AC50 in experiment [1] was 81.5 µM (active); in [9], 0.00973 µM (active).

As for `Cc1ccc(O)c(C)c1`, the compound was called inactive in [1].

For `COS(=O)(=O)OC`, the compound was classed as inactive in experiment [1], in experiment [15] and in experiment [9].

As to `CCC(C)(CC)c1cc(NC(=O)c2c(OC)cccc2OC)on1`, the compound was called inactive in experiment [2], in [1], in experiment [16], in [3], in experiment [4] and in experiment [17]. Further, the result in experiment [6], in experiment [11] and in experiment [14] was inactive. Further, the AC50 in experiment [5] was 20 µM (active); in [7], 0.116 µM (active); in experiment [9] it was 58.2 µM (active); in [10], 0.0356 µM (active); in [13] it was 8.57 µM (active).

For the compound `ClC1=C(Cl)[C@]2(Cl)[C@@H]3[C@@H](Cl)[C@H]4O[C@H]4[C@@H]3C1(Cl)C2(Cl)Cl`, the call in experiment [1] was inactive. Moreover, the AC50 in experiment [9] was 0.547 µM (active).

On to `Nn1cnnc1`, for which the call in experiment [1] was inactive.

As for `Cc1ccccc1O`, the compound was called inactive in experiment [1].

Consider `C[C@]12CCC(=O)C=C1CC[C@@H]1[C@@H]2CC[C@]2(C)C(=O)CC[C@@H]12`, for which the values for the AC50 in experiment [1] and in [9] were 26.8 µM (active) and 31.8 µM (active), respectively.

As to `COc1ccc(O)c(C(C)(C)C)c1`, in experiment [1], the result was inactive. Moreover, the AC50 in [9] is 57.8 µM (active).

In the case of `CCCCCCCCCc1ccc(O)cc1`, the compound was called inactive in experiment [1] and in [15]. In addition, the AC50 in [9] is 61.4 µM (active).

`C=CC(=O)NCNC(=O)C=C`: in experiment [1], the outcome was inactive.

In the case of `Cc1ccccc1CO[C@@H]1C[C@@]2(C(C)C)CC[C@]1(C)O2`, the compound was classed as inactive in experiment [2], in experiment [1], in experiment [16], in [3], in experiment [4] and in experiment [5]. Moreover, the result in [6], in [11] and in experiment [14] was inactive. Also, the values for the AC50 in experiment [9] and in experiment [13] were 73.1 µM (active) and 16.5 µM (active), respectively.

As for `ClC1=C(Cl)[C@]2(Cl)[C@@H]3[C@@H]4C[C@@H]([C@H]5O[C@@H]45)[C@@H]3[C@@]1(Cl)C2(Cl)Cl`, the result in experiment [1] was inactive. Also, the AC50 in experiment [9] was 0.345 µM (active).

`CCCCCCCCOC(=O)c1ccccc1C(=O)OCCCCCCCC`: the outcome in [1] and in [9] was inactive.

As for `O=C(O)C(F)(F)C(F)(F)C(F)(F)C(F)(F)C(F)(F)C(F)(F)C(F)(F)C(F)(F)C(F)(F)F`, the call in experiment [1] and in experiment [15] was inactive. Besides, the AC50 in experiment [9] was 60.2 µM (active).

On to `Clc1ccc(Cl)cc1`, for which the compound was classed as inactive in [1] and in experiment [15].

Turning to `Cc1cccc([N+](=O)[O-])c1`, the outcome in experiment [1] was inactive.

Turning to `CC1=C2C[C@H]3[C@@H](CC=C4C[C@@H](O)CC[C@@]43C)[C@@H]2CC[C@]12O[C@@H]1C[C@H](C)CN[C@H]1[C@H]2C`, the results for the AC50 in experiment [1] and in experiment [9] were 22.5 µM (active) and 0.115 µM (active), respectively. Also, the compound was classed as inactive in [15].

Take `N#Cc1ccc(N(CC(N)=O)CC(F)(F)F)cc1C(F)(F)F`: the compound was called inactive in experiment [1].

Take `Cc1ccccc1[N+](=O)[O-]`: the outcome in experiment [1] was inactive.
